Screens: PubChem BioAssay, National Center for Advancing Translational Sciences (NCATS)
Shown are actives, neighbours in structure and some others; about 3.2% of the full set was active somewhere.
Luciferase inh: qHTS Assay for Inhibitors of Firefly Luciferase | Luciferin 4-monooxygenase (Photinus pyralis), P08659 | purified firefly luciferase, luminescence, 8 min | Potency, µM (doses to about 57.1 µM), actives largely listed as inhibitors | 72,000 compounds, 2.2% hits; active = well fitted inhibition curve with a large enough effect; inconclusive = small, poorly fitted or top-dose-only effect; note: nearly all actives have a fitted effect of over 40% in size
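Inhibition of light generation by firefly luciferase from ATP and luciferin was profiled with concentration-response curves per sample, ATP held at 10 uM within the enzyme's linear range. Plates were read by luminescence after an 8-minute ambient incubation.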
GBA mod: Glucocerebrosidase | Lysosomal acid glucosylceramidase (Homo sapiens), P04062 | purified enzyme, resorufin glucoside fluorescence (screen aimed at inhibitors), 20 min | Potency, µM | 48,000 compounds, 1.1% hits; in the data active = potency below about 15 µM; inconclusive = mostly about 16 µM to 33 µM;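 note: the screen sought inhibitors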
Target sequence (P04062 whole entry, looked up): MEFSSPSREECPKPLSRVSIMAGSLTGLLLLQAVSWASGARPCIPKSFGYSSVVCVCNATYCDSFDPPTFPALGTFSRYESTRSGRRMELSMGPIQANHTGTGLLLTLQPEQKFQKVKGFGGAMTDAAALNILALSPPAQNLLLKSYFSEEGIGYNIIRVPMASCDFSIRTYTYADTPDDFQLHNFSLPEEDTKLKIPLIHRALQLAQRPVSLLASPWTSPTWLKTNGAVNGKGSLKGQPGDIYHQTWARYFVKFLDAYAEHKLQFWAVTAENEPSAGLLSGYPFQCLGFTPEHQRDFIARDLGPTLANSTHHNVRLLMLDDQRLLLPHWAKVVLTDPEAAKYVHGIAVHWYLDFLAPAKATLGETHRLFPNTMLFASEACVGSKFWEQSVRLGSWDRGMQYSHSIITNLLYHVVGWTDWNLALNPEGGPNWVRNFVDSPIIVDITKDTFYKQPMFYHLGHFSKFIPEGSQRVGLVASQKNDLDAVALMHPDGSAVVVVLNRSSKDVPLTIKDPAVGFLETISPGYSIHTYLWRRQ
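Wild-type enzyme at 0.2 nM final in 50mM citric acid/KH2PO4, 10mM sodium taurocholate, 0.01% tween-20, pH 5.9, with resorufin beta-D-glucopyranoside at 30 uM final. Compounds titrated, 20 min at RT, red fluorescence read; AC50 from titration.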
PK Bst: Pyruvate Kinase; purified pyruvate kinase, luminescence ATP production; ribose 5-phosphate activator present at AC10; Potency, µM; AID 361, 2006; 51,000 compounds, 1.2% hits; in the data active = potency below about 11 µM; inconclusive = mostly about 12 µM to 25 µM;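 the screen sought inhibitors and activators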
A number is an active result; - = inactive; ? = inconclusive; . = not tested or not shown; ! = not active in a repeat; [ ] = another dose, or the depositor's remark.

SMILES	Luciferase inh	GBA mod	PK Bst
CCOC(=O)C1CCN(c2nc3ccccc3nc2C(C#N)C(=O)OC(C)C)CC1 (stereo not drawn)	-	.	-
CC(C)c1ccc2oc(-c3cc(N)ccc3O)nc2c1	0.5µM	.	.
COc1ccc(Oc2ncc3nc(C)c(=O)n(Cc4cccc(OC)c4)c3n2)cc1	-[11.4 µM]	.	.
O=C(Oc1ccc2c(c1)OCC2=O)c1ccccc1	-	-	-
CC(C)[C@H](NC(=O)OCc1ccccc1)C(=O)N[C@H](C=O)Cc1ccccc1	-	.	.
CN(C)CCCSc1nc2ccccc2[nH]1	-[11.4 µM]	.	.
CCOc1ccc(NC(N)=O)cc1	-	-	-
COc1ccc(-c2nc3cnc(N4CCN(C)CC4)nc3n(C3CC3)c2=O)cc1	-[11.4 µM]	.	.
O=C(Nc1ccc(Cl)cn1)c1cc2ccccc2o1	7.9µM	-	?
COc1ccc(OCC(=O)Nc2ccc3c(c2)nc(CCN2CCOCC2)n3C)cc1	25.1µM	-	-
COc1cccc2c1C(=O)c1c(O)c3c(c(O)c1C2=O)C[C@](O)(C(=O)CO)C[C@H]3O[C@@H]1C[C@H](N)[C@H](O)[C@H](C)O1	-	.	.
COc1cccc(-c2cn3nc(C)c(C)nc3n2)c1	13µM	-	-
Nn1c(Nc2ccccc2)nc2ccccc21	13µM	.	.
CCn1nc(NC(=O)c2cccnc2)c2cc3ccccc3nc21	-	.	-
CCCS(=O)(=O)NCc1cn2cccc(C)c2n1	-	-	-
CO[C@H]1C[C@@H]2C[C@H](O)C[C@@H](CC(=O)O[C@@H](/C=C\CC(C)C)C[C@@H]3CC[C@H](C)[C@@H](C1)O3)O2	-[11.4 µM]	.	.
O=c1c2cccc3c2c(nn1CN1CCOCC1)-c1ccccc1-3	-	-	2.9
COc1ccc(CNc2nc(-c3cccc(C#N)c3)nc3ccccc23)c(OC)c1	-[2.29 µM]	.	.
c1c2c(cc3sc(N4CCOCC4)nc13)OCCO2	1.6µM	-	4.4
Cc1cccc(N2CCN(C(=O)c3cc4c(C)nc5ccccc5c4o3)CC2)c1C	-	.	.
Brc1ccccc1-c1nnc(-c2cccnc2)o1	?	-	-
Nc1nc(SCc2ccccc2)c2ncn(Cc3ccccc3)c2n1	-[11.4 µM]	.	.
C[C@@H]1C=CCC(=O)OC[C@H](C)C(=O)OC[C@H]2O[C@H]1C=C[C@@H]2O	-[11.4 µM]	.	.
Cc1ccc(C)c(OCC(=O)Nc2ccc3c(c2)OCO3)c1	-	.	-
c1ccc(CNc2ncncc2-c2ccc3c(c2)OCO3)cc1	-[2.29 µM]	.	.
SMILES	Luciferase inh	GBA mod	PK Bst
Cc1ccc(-c2nnc(SCC(=O)O)n2N)cc1	-	-	-
COC(=O)c1c(NC(=O)c2ccoc2C)sc2c1CCC2	-	-	-
OCc1cc([C@@H](O)CNCCCCCCOCCCCc2ccccc2)ccc1O	15.8µM!	.	.
COc1ccc(-c2nc3cnc(N4CCNCC4)nc3n(CCc3ccccc3)c2=O)cc1	-[11.4 µM]	.	.
O=C(Nc1ccc2nc(-c3ccc(Br)o3)[nH]c2c1)c1ccco1	10µM	.	10
COc1ccc(CNC(=O)Nc2cccc(C)c2)cc1	-	-	-
CC(=O)N1CCC2(CCCN(c3ccncc3)C2)CC1	-[11.4 µM]	.	.
CN1CCN(S(=O)(=O)c2ccc(N(C)Cc3cccs3)nc2)CC1	-	4.48	-
COc1ccccc1NC(=O)c1oc2ccc(C)cc2c1C	15.8µM	.	.
COC(=O)c1ccc(CSc2nc(N)cc(N)n2)cc1	-	-	-
CC(C)=CCC/C(C)=C/CO/N=C1/[C@H]2O[C@@H]2[C@@H](O)[C@H]2[C@H]1CCn1c(=O)n(C)c(=O)n12	-[11.4 µM]	.	.
O=C(O)/C=C\C(=O)Nc1ccccn1	-[11.4 µM]	.	.
Cc1ccc(-c2nc3ccccc3[nH]2)cc1NC(=O)c1ccco1	20µM	-	-
CCc1nc(SCC(=O)N2CCCC2)c2ccccc2n1	-	-	-
CCOC(=O)CCc1c(C)nc(SCCN2CCCC2)c(C#N)c1C	-	.	-
COc1ccc(NC(=O)C2CCCCN2S(=O)(=O)c2ccc(F)cc2)c(OC)c1 (stereo not drawn)	-	-	-
Cc1ccc(-c2nnc(SCC(=O)Nc3ccccc3F)o2)cc1	-	.	.
CC(C)Oc1ccc(NC(=O)c2ccncc2)cc1	-	7.9	-
CCNc1oc(-c2cccc3ccccc23)nc1C#N	-	-	-
CCC(C)c1ccc(O)c(NC(=O)c2cccnc2)c1 (stereo not drawn)	-	-	-
